PubChem BioAssay AID1159580 (chemical genetic matrix, 2015)
The campaign covered roughly 5,500 compounds. About 2,000 (36%) were called active. About 18% were inconclusive and are not listed. Cut-off read from the data, not from the text of the source: active = normalized growth mostly below about 0.91 (no sharp cut-off); inconclusive = no clear call, values can overlap the other calls; inactive = mostly above about 0.92. Some of the results follow.

Assay: chemical genetic growth profiling, strain panel (AID 1159580);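 note: tested at 20 µM; growth read once vehicle control cultures reached saturation at 30 °C; 1 = growth at the plate median or of vehicle wells; lower values mean less growth of the strain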
Details: S. cerevisiae deletion strains, growth OD

Measured: normalized growth

COc1cc2c(cc1OC)[C@@H]1C(=O)c3ccc(O)c(CC=C(C)C)c3O[C@@H]1CO2
inactive: locus YAL026C, strain drs2, stronger effect = lower value 1.01 | locus YAL030W, strain snc1, stronger effect = lower value 1.03 | locus YBL061C, strain skt5, stronger effect = lower value 0.958 | locus YBR009C, strain hhf1, stronger effect = lower value 1.03 | locus YBR021W, strain FUR4, stronger effect = lower value 0.989 | locus YBR023C, strain chs3, stronger effect = lower value 0.987 | locus YBR171W, strain sec66, stronger effect = lower value 0.998 | locus YBR229C, strain ROT2, stronger effect = lower value 0.986 | locus YBR231C, strain swc5, stronger effect = lower value 1.01 | locus YCL011C, strain gbp2, stronger effect = lower value 1.06 | locus YCL016C, strain dcc1, stronger effect = lower value 0.965 | locus YCL029C, strain bik1, stronger effect = lower value 0.984 | locus YCL061C, strain MRC1, stronger effect = lower value 0.985 | locus YCL069W, strain vba3, stronger effect = lower value 1 | locus YCR088W, strain abp1, stronger effect = lower value 1 | locus YDL005C, strain med2, stronger effect = lower value 1.05 | locus YDL035C, strain GPR1, stronger effect = lower value 1.02 | locus YDL040C, strain nat1, stronger effect = lower value 0.975 | locus YDL074C, strain BRE1, stronger effect = lower value 0.961 | locus YDL101C, strain DUN1, stronger effect = lower value 0.969 | locus YDL134C, strain PPH21, stronger effect = lower value 0.967 | locus YDL185W, strain tfp1, stronger effect = lower value 0.974 | locus YDL192W, strain arf1, stronger effect = lower value 1.03 | locus YDR001C, strain nth1, stronger effect = lower value 1.01 | locus YDR069C, strain doa4, stronger effect = lower value 1.08 | locus YDR101C, strain arx1, stronger effect = lower value 1.05 | locus YDR137W, strain rgp1, stronger effect = lower value 1.02 | locus YDR159W, strain sac3, stronger effect = lower value 1.07 | locus YDR162C, strain NBP2, stronger effect = lower value 0.978 | locus YDR195W, strain ref2 0.963 | locus YDR297W, strain sur2, stronger effect = lower value 1.05 | locus YDR318W, strain mcm21, stronger effect = lower value 1.01 | locus YDR334W, strain swr1, stronger effect = lower value 1 | locus YDR335W, strain msn5, stronger effect = lower value 1.02 | locus YDR388W, stronger effect = lower value 0.982 | locus YDR392W, strain spt3, stronger effect = lower value 0.91 | locus YDR502C, strain sam2, stronger effect = lower value 0.971 | locus YEL003W, strain gim4, stronger effect = lower value 1.03 | locus YEL037C, strain rad23, stronger effect = lower value 1.03 | locus YEL061C, strain CIN8 (second series), stronger effect = lower value 1.06 | locus YEL061C, strain CIN8, stronger effect = lower value 0.992 | locus YER015W, strain faa2, stronger effect = lower value 1.01 | locus YER016W, strain bim1, stronger effect = lower value 1.07 | locus YER110C, stronger effect = lower value 0.966 | locus YER111C, strain swi4, stronger effect = lower value 1.02 | locus YER155C, strain BEM2 (second series), stronger effect = lower value 0.979 | locus YER155C, strain BEM2, stronger effect = lower value 0.982 | locus YER167W, strain BCK2, stronger effect = lower value 0.998 | locus YFR010W, strain ubp6, stronger effect = lower value 1.01 | locus YGL078C, strain dbp3, stronger effect = lower value 1.02 | locus YGL086W, strain mad1, stronger effect = lower value 1.02 | locus YGL167C, strain pmr1, stronger effect = lower value 0.988 | locus YGL173C, strain kem1, stronger effect = lower value 1.01 | locus YGL227W, strain vid30, stronger effect = lower value 0.997 | locus YGL240W, strain doc1, stronger effect = lower value 1.03 | locus YGL248W, strain PDE1, stronger effect = lower value 0.932 | locus YGL253W, strain hxk2, stronger effect = lower value 1.02 | locus YGR078C, strain PAC10, stronger effect = lower value 0.975 | locus YGR135W, strain pre9, stronger effect = lower value 0.952 | locus YGR229C, strain SMI1, stronger effect = lower value 1.19 | locus YGR252W, strain gcn5, stronger effect = lower value 0.999 | locus YHR013C, strain ard1, stronger effect = lower value 1.02 | locus YHR027C, strain rpn1, stronger effect = lower value 1.03 | locus YHR030C, strain SLT2, stronger effect = lower value 0.994 | locus YHR079C, strain IRE1 (second series), stronger effect = lower value 1 | locus YHR094C, strain hxt1, stronger effect = lower value 0.988 | locus YHR129C, strain ARP1, stronger effect = lower value 0.984 | locus YHR142W, strain chs7, stronger effect = lower value 1.02 | locus YHR200W, strain rpn10, stronger effect = lower value 1 | locus YIL066C, strain RNR3, stronger effect = lower value 0.981 | locus YIL073C, strain SPO22, stronger effect = lower value 0.913 | locus YIL125W, strain kgd1, stronger effect = lower value 0.994 | locus YIR030C, strain dcg1, stronger effect = lower value 0.981 | locus YJL092W, strain hpr5, stronger effect = lower value 1 | locus YJL095W, strain BCK1 (second series), stronger effect = lower value 1.02 | locus YJL095W, strain BCK1, stronger effect = lower value 0.953 | locus YJL115W, strain asf1, stronger effect = lower value 1.06 | locus YJL134W, strain LCB3, stronger effect = lower value 0.978 | locus YJL154C, strain vps35, stronger effect = lower value 1.01 | locus YJL164C, strain tpk1, stronger effect = lower value 1.02 | locus YJL166W, strain qcr8, stronger effect = lower value 1.06 | locus YJL168C, strain set2, stronger effect = lower value 0.979 | locus YJL187C, strain SWE1 (second series), stronger effect = lower value 0.951 | locus YJR043C, strain POL32, stronger effect = lower value 1.05 | locus YKL009W, strain mrt4, stronger effect = lower value 0.93 | locus YKL068W, stronger effect = lower value 0.969 | locus YKL085W, strain MDH1 (second series), stronger effect = lower value 0.963 | locus YKL085W, strain MDH1, stronger effect = lower value 0.963 | locus YKL160W, strain elf1, stronger effect = lower value 1.02 | locus YKR001C, strain vps1, stronger effect = lower value 1.02 | locus YKR026C, strain gcn3, stronger effect = lower value 1 | locus YKR091W, strain srl3, stronger effect = lower value 1.03 | locus YLL001W, strain dnm1, stronger effect = lower value 1 | locus YLL026W, stronger effect = lower value 1.03 | locus YLR027C, strain aat2, stronger effect = lower value 1.07 | locus YLR039C, strain RIC1, stronger effect = lower value 0.925 | locus YLR058C, strain SHM2, stronger effect = lower value 0.98 | locus YLR102C, strain apc9, stronger effect = lower value 0.991 | locus YLR221C, strain rsa3, stronger effect = lower value 1.04 | locus YLR258W, strain gsy2, stronger effect = lower value 1.06 | locus YLR262C, strain YPT6 (second series), stronger effect = lower value 0.97 | locus YLR262C, strain YPT6, stronger effect = lower value 0.906 | locus YLR268W, strain sec22, stronger effect = lower value 1.02 | locus YLR320W, strain mms22, stronger effect = lower value 0.961 | locus YLR330W, strain CHS5, stronger effect = lower value 0.99 | locus YLR342W, strain FKS1 (second series), stronger effect = lower value 1.06 | locus YLR342W, strain FKS1, stronger effect = lower value 1.02 | locus YLR357W, strain rsc2, stronger effect = lower value 1.05 | locus YLR370C, strain arc18, stronger effect = lower value 1 | locus YLR371W, strain rom2, stronger effect = lower value 1.02 | locus YLR384C, strain iki3, stronger effect = lower value 0.971 | locus YLR418C, strain cdc73, stronger effect = lower value 1 | locus YML016C, strain PPZ1, stronger effect = lower value 1 | locus YML032C, strain rad52, stronger effect = lower value 1.01 | locus YML120C, strain ndi1, stronger effect = lower value 0.976 | locus YML124C, strain tub3, stronger effect = lower value 0.989 | locus YMR058W, strain fet3, stronger effect = lower value 1 | locus YMR078C, strain ctf18, stronger effect = lower value 1.01 | locus YMR125W, strain sto1, stronger effect = lower value 1.01 | locus YMR129W, stronger effect = lower value 1.01 | locus YMR205C, strain PFK2, stronger effect = lower value 1.02 | locus YMR223W, strain ubp8, stronger effect = lower value 0.995 | locus YMR231W, strain pep5, stronger effect = lower value 0.959 | locus YMR307W, strain GAS1, stronger effect = lower value 1.1 | locus YNL067W, strain RPL9B, stronger effect = lower value 0.958 | locus YNL071W, strain lat1, stronger effect = lower value 1.02 | locus YNL128W, strain TEP1, stronger effect = lower value 0.966 | locus YNL209W, strain ssb2, stronger effect = lower value 1.05 | locus YNL233W, strain BNI4, stronger effect = lower value 0.947 | locus YNL248C, strain rpa49, stronger effect = lower value 1.01 | locus YNL250W, strain rad50, stronger effect = lower value 0.923 | locus YNL271C, strain bni1, stronger effect = lower value 1 | locus YNL298W, strain CLA4, stronger effect = lower value 0.959 | locus YNL307C, strain MCK1, stronger effect = lower value 0.967 | locus YNL322C, strain KRE1 (second series), stronger effect = lower value 1.04 | locus YNL322C, strain KRE1, stronger effect = lower value 0.985 | locus YNR049C, strain mso1, stronger effect = lower value 0.999 | locus YNR052C, strain pop2, stronger effect = lower value 0.986 | locus YOL012C, strain htz1 0.715 | locus YOL147C, strain pex11, stronger effect = lower value 0.987 | locus YOR001W, strain rrp6, stronger effect = lower value 1.05 | locus YOR061W, strain CKA2, stronger effect = lower value 0.99 | locus YOR069W, strain VPS5, stronger effect = lower value 0.98 | locus YOR070C, strain gyp1, stronger effect = lower value 1.02 | locus YOR080W, strain dia2, stronger effect = lower value 1.07 | locus YOR083W, strain WHI5, stronger effect = lower value 1 | locus YOR136W, strain idh2, stronger effect = lower value 0.98 | locus YOR144C, strain elg1, stronger effect = lower value 0.993 | locus YOR184W, strain ser1, stronger effect = lower value 1.08 | locus YOR265W, strain rbl2, stronger effect = lower value 1 | locus YOR270C, strain vph1, stronger effect = lower value 0.971 | locus YOR290C, strain snf2, stronger effect = lower value 1.01 | locus YOR316C, strain cot1, stronger effect = lower value 0.966 | locus YPL051W, strain arl3, stronger effect = lower value 1 | locus YPL055C, strain LGE1, stronger effect = lower value 1.01 | locus YPL078C, strain atp4, stronger effect = lower value 1.01 | locus YPL106C, strain sse1, stronger effect = lower value 1.11 | locus YPR119W, strain clb2, stronger effect = lower value 0.986 | locus YPR141C, strain kar3, stronger effect = lower value 1.01 | locus YPR163C, strain tif3, stronger effect = lower value 1.01 | locus YPR167C, strain met16, stronger effect = lower value 0.987 | strain wtn01, stronger effect = lower value 1.04
active: locus YAL021C, strain ccr4, stronger effect = lower value 1.12 [resistant] | locus YBR279W, strain paf1, stronger effect = lower value 1.12 [resistant] | locus YJL129C, strain trk1, stronger effect = lower value 1.17 [resistant] | locus YJL187C, strain SWE1, stronger effect = lower value 1.1 [resistant] | locus YLL041C, strain sdh2, stronger effect = lower value 1.09 [resistant] | locus YOR106W, strain vam3, stronger effect = lower value 1.13 [resistant] | locus YPL240C, strain hsp82, stronger effect = lower value 1.11 [resistant]
